ELG1 repair inh: inhibitors of ELG1-dependent DNA repair in HEK293T cells. HEK293T ELG1-luciferase reporter, luminescence, 16 h; DNA damage induced by 5-fluorouridine. Potency, µM (highest dose often 46.1 µM), most hits filed as inhibitors. 330,000 compounds, 2.3% hits. AID 504467; also: nearly all actives have a fitted effect of over 55% in size
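HEK293T cells expressing luciferase-tagged ELG1 (2,000/well) received 5-Fluorouridine plus compound or DMSO for 16 hr at 37 °C. Luciferase was read by ONE-Glo luminescence after 30 min at room temperature.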
KB-3-1 tox: KB-3-1 parental cell cytotoxicity; 400,000 compounds, 1.4% hits; Potency, µM (top dose mostly 46.1 µM), actives largely listed as cytotoxic; KB-3-1 viability, CellTiter-Glo ATP luminescence, 72 h; also: nearly all actives have a fitted effect of over 60% in size
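Parental KB-3-1 viability, qHTS format: 72 h compound exposure, 37 °C; CellTiter-Glo; media-only wells and DMSO plates as controls; concentration-effect fits on corrected data.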
MCF10A rereplic: DNA re-replication induction in MCF 10a cells | 350,000 compounds, 2.9% hits | Potency, µM (highest dose often 46.1 µM), actives largely listed as activators | MCF 10A DNA re-replication, Hoechst nuclear intensity, 48 h; also: nearly all actives have a fitted effect of over 50% in size
KB-V1 cytotox: kills drug-selected multidrug resistant KB-V1 cells; KB-V1 MDR cells viability, CellTiter-Glo, 72 h; Potency, µM (top dose mostly 46.1 µM), usual class: cytotoxic; 400,000 compounds, 3.4% hits; also: nearly all actives have a fitted effect of over 60% in size
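Cytotoxicity via CellTiter-Glo luminescence after 72 h compound exposure at 37 degrees C. Cells: drug-selected KB-V1 line, DMEM phenol-red free plus 10% FBS. Compounds tested at multiple concentrations; normalized data fitted to concentration-effect curves.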
SW480 rereplic: induces DNA re-replication in SW480 colon adenocarcinoma cells | SW480 DNA re-replication, Hoechst DNA content imaging, 48 h | Potency, µM (titrated, usually from 46.1 µM), usual class: activators | 340,000 compounds, 1.8% hits | AID 624297; also: nearly all actives have a fitted effect of over 55% in size
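SW480 cells exposed to compounds for 48 hr at 37 C, 5% CO2, then Hoechst-stained 40 min. Nuclear DNA content imaged by fluorescence scanning (405 nm excitation, 500-530 nm emission); re-replication scored as increased high-intensity nuclei.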
Large screens that a line does not name were inactive. A selection: hits, their analogues and other compounds. The true share with any hit is near 8.1%. Calls follow the shape of the dose curve; as a rule, active = well fitted curve in the direction sought with a large enough effect; inconclusive = small, poorly fitted or top-dose-only effect, or another doubt; inactive = no such curve, though single readings can be large; an effect the other way counts as inactive or inconclusive.

O=C(Nc1ccc(Cl)cc1)N1CCN(c2ccc3nnc(-c4ccc(F)cc4)n3n2)CC1	ELG1 repair inh 4.61µM, MCF10A rereplic inconclusive, KB-V1 cytotox inconclusive
CC(C)C(NC(=O)c1ccccc1)C(=O)OCC(=O)N1CCN(c2ccccc2)CC1 (stereo not given)	none
COc1ccccc1C(CCNCc1ccccc1)c1ccc(OC(C)C)cc1 (stereo not given)	ELG1 repair inh inconclusive, KB-3-1 tox inconclusive, MCF10A rereplic 18µM, SW480 rereplic inconclusive
CC#CC#Cc1cccc(=O)o1	ELG1 repair inh inconclusive, MCF10A rereplic 18µM, KB-V1 cytotox inconclusive
COC(=O)c1sccc1NC(=O)CSc1ccccc1NS(=O)(=O)c1ccc(Br)cc1	KB-3-1 tox 21µM, KB-V1 cytotox 4.1µM
COc1cccc(CNC(=O)c2ccc3c(c2)c(C)c(C)n3Cc2ccccc2)c1OC	none (no result: ELG1 repair inh, MCF10A rereplic, SW480 rereplic)
CC(=O)c1ccc(Oc2cc(C)nc(NCc3ccccc3)n2)cc1	ELG1 repair inh inconclusive, KB-3-1 tox inconclusive, KB-V1 cytotox 16.4µM
CCCCNC(=O)C1(C)CCC(=O)N1C1CCN(Cc2ccccc2)CC1 (stereo not given)	none (no result: ELG1 repair inh, MCF10A rereplic, SW480 rereplic)
O=C(O)c1ccc(N/N=C/c2ccc(-c3cc(Cl)ccc3Cl)o2)cc1	ELG1 repair inh inconclusive, MCF10A rereplic 2.1µM, KB-V1 cytotox inconclusive, SW480 rereplic 12µM
Cc1ccc(C(=O)NCc2ccc(N3CCN(C(=O)OC(C)(C)C)CC3)cc2)cc1	KB-V1 cytotox 3.66µM
CCN(CC)C(=O)CSc1ncnc2sccc12	ELG1 repair inh inconclusive
CCc1ccc(C(O)c2ncc(-c3ccc(Cl)cc3)[nH]2)cc1 (stereo not given)	none (no result: ELG1 repair inh, MCF10A rereplic, SW480 rereplic)
Cc1ccc(/C=C/C(=O)NC(=S)Nc2ccccc2C(=O)NC2CCCCC2)cc1	MCF10A rereplic inconclusive
O=C(OCCN1C(=O)c2cccc3c(N4CCOCC4)ccc(c23)C1=O)c1ccc(Cl)cc1Cl	ELG1 repair inh inconclusive, KB-3-1 tox inconclusive, MCF10A rereplic inconclusive, KB-V1 cytotox inconclusive, SW480 rereplic 5.8µM
CCOC(=S)SCC(=O)Nc1nccs1	MCF10A rereplic inconclusive
COc1ccc(-c2cc(C(F)(F)F)nc(SCC(=O)Nc3sc4c(c3C#N)CCC4)n2)cc1	ELG1 repair inh inconclusive, MCF10A rereplic inconclusive, KB-V1 cytotox inconclusive
O=C(c1nnsc1S(=O)c1ccc(Cl)cc1)N1CCOCC1 (stereo not given)	ELG1 repair inh inconclusive, KB-3-1 tox inconclusive, KB-V1 cytotox 13µM
CC(C)Cc1ccc(C(C)C(N)=NCCc2ccccc2)cc1 (stereo not given)	ELG1 repair inh inconclusive, KB-3-1 tox inconclusive, MCF10A rereplic inconclusive, KB-V1 cytotox inconclusive, SW480 rereplic 6.5µM
O=c1c2ccccc2sc2nc(CCl)nn12	KB-3-1 tox 6.5µM, MCF10A rereplic inconclusive, KB-V1 cytotox inconclusive (no result: ELG1 repair inh)
Cc1conc1NC(c1cccs1)c1ccc2cccnc2c1O (stereo not given)	none (no result: KB-3-1 tox, MCF10A rereplic, KB-V1 cytotox, SW480 rereplic)
Cn1c(=O)c(C(=O)COC(=O)c2cc(-c3ccco3)nc3ccccc23)c(N)n(CC2CC2)c1=O	ELG1 repair inh 6.5µM, SW480 rereplic 16µM (no result: KB-3-1 tox, KB-V1 cytotox)
Cc1sc2ncnc(SCc3ccco3)c2c1C	ELG1 repair inh inconclusive, MCF10A rereplic 15µM
C=CCNc1nc(NC2CCN(C)CC2)c2cc(OC)c(OC)cc2n1	KB-3-1 tox inconclusive (no result: ELG1 repair inh, MCF10A rereplic, SW480 rereplic)
O=C(COC(=O)c1cccc(Cl)c1)Nc1cc(S(=O)(=O)N2CCOCC2)ccc1N1CCOCC1	none (no result: ELG1 repair inh)
CCN(CC)S(=O)(=O)c1ccc2c(c1)N(CC(=O)N1CCN(c3cccc(C)c3)C(C)C1)C(=O)CO2 (stereo not given)	none (no result: ELG1 repair inh, MCF10A rereplic, SW480 rereplic)
C=C(C)CN=C1SC(C(=O)Nc2sc3c(c2C(=O)OC)CCC3)C(N)=C1C(N)=O (stereo not given)	KB-3-1 tox inconclusive, MCF10A rereplic 4.1µM, KB-V1 cytotox 9.2µM, SW480 rereplic inconclusive
CCOC(=O)c1c(NC(=O)CCl)sc(CN(C)C)c1-c1ccccc1	KB-3-1 tox inconclusive, MCF10A rereplic inconclusive, SW480 rereplic inconclusive
O=[N+]([O-])c1cccnc1S(=O)(=O)c1ccccc1	KB-3-1 tox inconclusive, MCF10A rereplic 2.9µM, KB-V1 cytotox inconclusive, SW480 rereplic 9.2µM
CCCc1[nH]n(-c2nc3ccccc3s2)c(=O)c1C=NCCCOC	ELG1 repair inh inconclusive
COc1ccc(C2CC(C(F)(F)F)n3nc(C(=O)NCCCn4ccnc4)cc3N2)cc1OC (stereo not given)	none

Screens (PubChem)
